An excerpt weighted towards active compounds, which were near 1.4% of everything screened.
MCL1 BIM primary: inhibitors of human MCL1 binding to BIM-BH3 peptide; Q07820; GST-MCL1 / FITC-Bim-BH3 fluorescence polarization; inhibition, % at 10.9 µM; actives 0.68% (n = 320,000);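 active = inhibition above the mean inhibition of all tested compounds plus 3 SD, set per campaign, cut at about 40% in these data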;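 also: higher means more loss of mP so more displacement of Bim peptide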
Bcl-xL primary: inhibitors of human Bcl-xL; Q07817; GST-Bcl-xL / FITC-Bim BH3 peptide fluorescence polarization; inhibition, % at 10.9 µM; actives 0.7% (n = 320,000); AID 2129;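 active = inhibition above the mean of all tested compounds plus 3 SD, cutoff set per campaign, cut at about 30% in these data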;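 also: inhibitors lower millipolarization by displacing the labeled peptide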
Target sequence (Q07817 whole entry, looked up): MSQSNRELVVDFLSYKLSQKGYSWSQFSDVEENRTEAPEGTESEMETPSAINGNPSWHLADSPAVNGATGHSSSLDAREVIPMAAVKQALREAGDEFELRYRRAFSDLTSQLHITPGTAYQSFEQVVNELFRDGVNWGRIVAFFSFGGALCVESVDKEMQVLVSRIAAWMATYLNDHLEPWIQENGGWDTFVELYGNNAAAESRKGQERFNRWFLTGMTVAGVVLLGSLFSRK
eLon inh: inhibits E. coli Lon protease. P0A9M0. purified E. coli Lon protease, fluorescence polarization. inhibition, % at 7.94 µM. actives 0.42% (n = 360,000); in the data active = inhibition above about 13%, passing the limit was not always enough
MEX-5 binding: C. elegans MEX-5 TCR-2 RNA binding activity | activity score (negative = inhibition of binding), % at 10 µM | actives 0.38% (n = 300,000) | Q9XUB2 | MEX-5/FITC-TCR2 RNA binding, fluorescence polarization; hits give low values;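 active = inhibition past about -25% in most replicates, and total fluorescence under double the plate's negative control median, limit read from the data; inconclusive = replicates evenly split on the limit, or fluorescence at least double controls; inactive = too little inhibition in most replicates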
Target sequence (Q9XUB2 whole entry, looked up): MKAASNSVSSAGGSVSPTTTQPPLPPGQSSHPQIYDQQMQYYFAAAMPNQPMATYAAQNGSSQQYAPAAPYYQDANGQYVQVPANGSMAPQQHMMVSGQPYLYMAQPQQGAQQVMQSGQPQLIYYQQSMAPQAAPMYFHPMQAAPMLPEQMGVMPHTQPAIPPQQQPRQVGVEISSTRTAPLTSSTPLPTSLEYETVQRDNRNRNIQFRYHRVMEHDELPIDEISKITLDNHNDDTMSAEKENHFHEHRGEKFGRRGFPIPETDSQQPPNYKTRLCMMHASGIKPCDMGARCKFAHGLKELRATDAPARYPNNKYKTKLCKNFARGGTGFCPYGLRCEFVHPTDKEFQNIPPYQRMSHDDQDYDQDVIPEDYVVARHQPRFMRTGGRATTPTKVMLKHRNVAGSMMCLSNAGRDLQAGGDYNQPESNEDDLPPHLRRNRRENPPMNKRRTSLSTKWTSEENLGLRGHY
GLD-1 TGE inh: GLD-1-TGE RNA interaction inhibition (C. elegans) | purified GLD-1 + fluorescein TGE RNA, fluorescence polarization | AID 2280 | inhibition, % at 5.96 µM | Q17339 | actives 0.44% (n = 320,000);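 active = percent inhibition above a per-plate cutoff, the plate mean of test compounds plus 3 SD, cut at about 30% in these data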
Bcl-xL conf: counter-screen for MCL1 inhibitors: confirmation of human Bcl-xL inhibitors; shares compounds with MCL1 BIM primary; GST-Bcl-xL / FITC-Bim BH3 peptide FP binding; actives 54% (n = 1,700); inhibition, % at 10.9 µM;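 active = inhibition above a cutoff equal to the mean inhibition of all tested compounds plus 3 SD, cut at about 30% in these data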
MCL1 BIM confirm: MCL1-BIM-BH3 interaction inhibition, confirmation | shares compounds with MCL1 BIM primary | GST-MCL1 / FITC-Bim-BH3 fluorescence polarization | inhibition, % at 10.9 µM | actives 61% (n = 1,700) | AID 2168;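 active = inhibition above the average of all tested compounds plus 3 SD, cut at about 40% in these data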
GLD-1 TGE cf: GLD-1 TGE RNA interaction inhibition, confirmation. inhibition, % at 5.96 µM. actives 10% (n = 550). AID 2459. shares compounds with GLD-1 TGE inh. GLD-1/FL-TGE RNA fluorescence polarization, biochemical;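 active = average inhibition across triplicates above the hit cutoff set in the primary screen, cut at about 32% in these data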
E coli Lon conf: confirmation of E. coli Lon protease inhibitors | shares compounds with eLon inh | purified E. coli Lon, fluorescence polarization | inhibition, % at 7.94 µM | actives 31% (n = 1,400) | AID 602230; in the data active = inhibition above about 16%
Large screens that a line does not name were inactive (follow-up assays come after a bar, where shown).

CN(C)c1ccc(/C=N/NC(=O)c2ccccn2)cc1	none
Nc1c(C(=O)NC2CC2)c2nc3ccccc3nc2n1-c1ccc2c(c1)OCO2	MCL1 BIM primary 61, Bcl-xL primary 42, eLon inh 19 | Bcl-xL conf 35 | MCL1 BIM confirm 42 | E coli Lon conf 31
CC1(OC(=O)c2ccc(Cl)nc2)C(=O)C=C2C=C(c3ccc(C#N)cc3)OC=C2C1=O (configuration not stated)	MEX-5 binding inconclusive (no result: eLon inh)
COC(=O)c1c(=O)n(O)c2ccc(OC)cc2[n+]1[O-]	MCL1 BIM primary 198, Bcl-xL primary 169, eLon inh 142, MEX-5 binding -30, GLD-1 TGE inh 146 | Bcl-xL conf 138 | MCL1 BIM confirm 178 | E coli Lon conf 88
Cc1ccc(OC(C)C(=O)Nc2ccc(F)cc2)c([N+](=O)[O-])n1 (configuration not stated)	none (no result: MEX-5 binding)
C#CCN1c2ccccc2Sc2cccnc21	MCL1 BIM primary active, Bcl-xL primary active, eLon inh 165, GLD-1 TGE inh 93 | Bcl-xL conf inactive | MCL1 BIM confirm inactive | E coli Lon conf 21
CC1(C)CC(=O)C2=C(C1)OC(N)=C(C#N)[C@@H]2c1ccccc1[N+](=O)[O-]	MCL1 BIM primary 194, Bcl-xL primary 163, eLon inh 53, MEX-5 binding -68, GLD-1 TGE inh 113 | Bcl-xL conf 36 | MCL1 BIM confirm 46 | E coli Lon conf inactive
C=CCOc1ccccc1CNc1cccc(F)c1	none
Cc1csc(NC(=O)C(F)(F)F)n1	none
O=C(CN1CCCCCC1)N/N=C/c1ccc(Cl)c(Cl)c1	none
COCC1CCN(Cc2c(C(=O)N3CCN(C4CCCCC4)CC3)nc3ccccn23)C1 (configuration not stated)	MCL1 BIM primary 57, Bcl-xL primary 52, eLon inh 26 | Bcl-xL conf inactive | MCL1 BIM confirm inactive | E coli Lon conf inactive
CCN1C(=O)C(CC(=O)Nc2ccc(OC)cc2)N(CCc2ccc(OC)cc2)C1=S (configuration not stated)	none
CC(=O)NN1C(=O)/C(=C2/Sc3ccccc3N2C)SC1=S	none
CC(NC(=O)COC(=O)c1c[nH]c2ccccc12)c1ccccc1 (configuration not stated)	none (no result: MCL1 BIM primary, Bcl-xL primary, MEX-5 binding)
COc1cc(C2C(C#N)=C(N)OC3=C2C(=O)CC(C)(C)C3)c([N+](=O)[O-])cc1OC (configuration not stated)	MCL1 BIM primary active, Bcl-xL primary active, eLon inh 34, MEX-5 binding -54, GLD-1 TGE inh 154 | Bcl-xL conf 64 | MCL1 BIM confirm 82 | E coli Lon conf 19
COc1ccc(C(=O)c2ccsc2N)cc1	MCL1 BIM primary 108, Bcl-xL primary 105, eLon inh 90, GLD-1 TGE inh 66 | Bcl-xL conf inactive | MCL1 BIM confirm inactive | E coli Lon conf inactive
N#Cc1cccc(NC(=O)CSc2ccc3c4c(cccc24)C(=O)c2ccccc2-3)c1	MCL1 BIM primary 75, Bcl-xL primary 73, eLon inh 22, GLD-1 TGE inh 61 | Bcl-xL conf 185 | MCL1 BIM confirm 183 | E coli Lon conf 94
COc1cccc2c1C(=O)c1c(O)c3c(c(O)c1C2=O)C[C@@](O)(C(=O)CO)C[C@@H]3O[C@H]1C[C@H](N)[C@H](O)[C@H](C)O1	MCL1 BIM primary active, Bcl-xL primary active, eLon inh active, MEX-5 binding inconclusive, GLD-1 TGE inh active | Bcl-xL conf active | MCL1 BIM confirm active | E coli Lon conf active
Clc1ccc(C2=CC(c3ccco3)n3ncnc3N2)cc1 (configuration not stated)	MCL1 BIM primary active, Bcl-xL primary 189, eLon inh 139, MEX-5 binding -91, GLD-1 TGE inh 141 | Bcl-xL conf 51 | MCL1 BIM confirm 76 | E coli Lon conf 75
CCN(CC)c1ccc(/C=c2\sc3nnc(-c4ccccc4Cl)n3c2=O)cc1	MEX-5 binding inconclusive
COC(=O)c1cc(N2CCN(C)CC2)nc2ccccc12	MCL1 BIM primary 144, Bcl-xL primary 138, eLon inh 96, MEX-5 binding inconclusive, GLD-1 TGE inh 85 | Bcl-xL conf inactive | MCL1 BIM confirm inactive | E coli Lon conf 19
CCN1C(=O)/C(=C2/Sc3ccccc3N2CC)SC1=S	none
CC(C)CCn1c(Cl)nc2c1c(=O)n(C)c(=O)n2C	GLD-1 TGE inh 31 | GLD-1 TGE cf inactive
Cc1c(Cl)cnc(NC(=O)COC(=O)C2CC2)c1Cl	none (no result: MCL1 BIM primary, Bcl-xL primary, MEX-5 binding)
COc1ccc(-c2cc3c(=O)n(CC(=O)NCc4cccnc4)ncn3n2)cc1	none
O=c1cc(O)c2ccc(O)cc2o1	none
O=C(N/N=C/c1cc(Br)c(Br)o1)c1cccnc1	MCL1 BIM primary 126, Bcl-xL primary 94, eLon inh 27, GLD-1 TGE inh 40 | Bcl-xL conf 34 | MCL1 BIM confirm 44 | GLD-1 TGE cf inactive | E coli Lon conf inactive
COCCN1CN(S(=O)(=O)c2ccccc2)c2nc3ccccc3nc21	MCL1 BIM primary 55, Bcl-xL primary 62, eLon inh 26, GLD-1 TGE inh 59 | Bcl-xL conf 31 | MCL1 BIM confirm 43 | GLD-1 TGE cf inactive | E coli Lon conf inactive
O=c1cc(CN2CCCc3ccccc32)nc2sccn12	MCL1 BIM primary active, Bcl-xL primary 199, eLon inh 39, MEX-5 binding inconclusive | Bcl-xL conf 134 | MCL1 BIM confirm 166 | E coli Lon conf 86
CC(C)c1ccc[n+](-c2nc([O-])sc2C=O)c1	none
C[N+]12CCCCC1C(COC(=O)c1ccc3c(c1)OCO3)CCC2 (configuration not stated)	none
CCOC(=O)c1cc(N2CCCCC2)nc2ccccc12	none (no result: MCL1 BIM primary, Bcl-xL primary, MEX-5 binding, GLD-1 TGE inh)
Cc1oc2c(O)c(O)ccc2c(=O)c1-c1ccc(Cl)cc1	MCL1 BIM primary 43, eLon inh 16 | Bcl-xL conf 58 | MCL1 BIM confirm 81 | E coli Lon conf inactive
N=C1CCC(=N)c2c1c(O)c1ccccc1c2O	MCL1 BIM primary 150, Bcl-xL primary 125, eLon inh 29, GLD-1 TGE inh 107 | Bcl-xL conf 119 | MCL1 BIM confirm 144 | E coli Lon conf 44
Cc1ccc(S(=O)(=O)N2CC=C(c3c(C)n(C)c4ccccc34)CC2)cc1	none
O=C1CCN2C=Nc3cccc4ccc1c2c34	MCL1 BIM primary active, Bcl-xL primary active, eLon inh active, MEX-5 binding inconclusive, GLD-1 TGE inh 169 | Bcl-xL conf 192 | MCL1 BIM confirm active | E coli Lon conf active
CCN(CC(=O)NCc1ccc(Cl)cc1)C(=O)CCc1ccccc1	none
O=[N+]([O-])c1cccnc1-n1cnc2ccccc21	none

From PubChem
